Compound activity: PubChem, National Center for Advancing Translational Sciences (NCATS)
PI5P4K alpha inh: qHTS for Inhibitors of phosphatidylinositol 5-phosphate 4-kinase (PI5P4K). Phosphatidylinositol 5-phosphate 4-kinase type-2 alpha (Homo sapiens), P48426. PI5P4Kalpha enzyme, ADP-Glo luminescence, 60 min; active compounds read low. max response, %. hit rate 1.2% among 330,000; active = max response of -50% or lower; inconclusive = between -30% and -50%; inactive = -30% or higher; note: value at the top dose of about 77 µM; % is set by controls: 0 for no effect and ±100 for the full control effect
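ADP-Glo luminescence end-point read after a 60 min room-temperature kinase reaction of PI5P4Kalpha plus substrate, initiated with ATP at 5 microM final. Buffer: 0.038 M HEPES pH 7.4, EGTA, 0.1% CHAPS, 5% DMSO.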
TCR activator: Activators of T cell receptors: qHTS campaign. 330,000 tested, under 10 active. AID 504894, 2011. Potency, µM (titrated, usually from 9.22 µM), for the others: top-dose activation of IL-2 secretion, most hits filed as activators. primary human leukocytes, anti-CD3, IL-2 HTRF, 48 h; note: % of control where 0% means no effect
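IL-2 release read by HTRF sandwich (Eu cryptate donor, d2 acceptor, 665 nm emission) after 48 hr exposure of primary human leukocytes to compound together with anti-CD3 beads in the absence of co-stimulatory signals.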
VDR inh: Inhibitors of the vitamin D receptor (VDR): qHTS; Vitamin D3 receptor (Homo sapiens), P11473; VDR-SRC2-3 peptide fluorescence polarization, 2 h; Potency, µM, without a hit: max response, negative = inhibition, actives largely listed as inhibitors; hit rate 0.93% among 400,000; note: potency is the fitted concentration of half-maximal effect; % is set by controls: 0 for no effect and ±100 for the full control effect
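FP read-out; VDR + SRC2-3 coactivator peptide; 23 nl compound by pintool; 2 h RT incubation; reagents held at 4 deg C, protected from light.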
WRN helicase inh: qHTS for Inhibitors of WRN Helicase. AID 651768, 2012. Bifunctional 3'-5' exonuclease/ATP-dependent helicase WRN (Homo sapiens), Q14191. Potency, µM (series often up to 114 µM), inactives show at the top dose activity change, negative = inhibition, hits mostly inhibitors. WRN helicase unwinding, fluorescent forked duplex, kinetic. hit rate 0.46% among 360,000; note: potency is the fitted concentration of half-maximal effect; % is set by controls: 0 for no effect and ±100 for the full control effect; nearly all actives have a fitted effect of over 55% in size
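Enzyme (20 nM final) and test compound sit together 15 min at room temperature before substrate addition. Substrate is a single-forked duplex oligonucleotide (100 nM) labelled with fluorophore and quencher, with 2 mM ATP; helicase unwinding raises red fluorescence, read kinetically.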
FEN1 inhibitor: qHTS Assay for the Inhibitors of Human Flap endonuclease 1 (FEN1) | Recombinant FEN1 flap cleavage, fluorescence, 15 min | Potency, µM (doses to about 114 µM), without a hit: at the highest dose activity change, negative = inhibition, hits mostly inhibitors | hit rate 0.35% among 390,000 | AID 588795, 2011; note: potency is the fitted concentration of half-maximal effect; % is set by controls: 0 for no effect and ±100 for the full control effect; nearly all actives have a fitted effect of over 65% in size
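Recombinant FEN1 (10 nM) was preincubated with pin-transferred compounds for 15 min at room temperature, then flap DNA substrate (50 nM final) was added. Plates were read at 0 and 15 min, and normalized concentration–response data were fitted to a four-parameter Hill equation.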
PLK1 PBD inh: qHTS for Inhibitors of PLK1-PDB (polo-like kinase 1 - polo-box domain): Primary Screen | Plk1 PBD binding of FITC phosphopeptide, fluorescence polarization | Serine/threonine-protein kinase PLK1 (Homo sapiens), P53350 | hit rate 2.8% among 360,000 | Potency, µM, without a hit: max response, negative = inhibition, most hits filed as inhibitors; note: potency is the fitted concentration of half-maximal effect; series mostly up to about 57 µM; % is set by controls: 0 for no effect and ±100 for the full control effect; nearly all actives have a fitted effect of over 65% in size
* hit, by the source's call; ? = inconclusive; . = not tested or not shown; [ ] = another dose, or the depositor's remark. The list is not random: actives were taken first. Their share in the collection is about 3.7%. Unless noted, calls come from the whole dose curve; as a rule, active = well fitted curve in the direction sought with a large enough effect; inconclusive = small, poorly fitted or top-dose-only effect, or another doubt; inactive = no such curve, though single readings can be large; an effect the other way counts as inactive or inconclusive.

SMILES | PI5P4K alpha inh | TCR activator | VDR inh | WRN helicase inh | FEN1 inhibitor | PLK1 PBD inh
O=C(NCCc1ccccc1)N1c2ccccc2Sc2ccccc21 | -6 | 1% | ? | -4% | -9% | 24µM*
Cc1cc(C=O)cc(C)c1[N+](=O)[O-] | . | . | . | . | 8% | .
Cc1c(Cl)cccc1NC(=S)Nn1cnnc1 | 5 | . | 79µM* | 6% | 0% | 7.5µM*
COC(=O)COc1ccc(NC(=O)Cn2nc(-c3ccccc3)c3ccccc3c2=O)cc1 | 2 | 3% | -28% | -4% | 2% | 27µM*
CC1=C[C@@H](O)CC(C)(C)[C@@H]1/C=C/C(C)=C/C=C/C(C)=C/C=C/C=C(C)/C=C/C=C(C)/C=C/C1=C(C)C[C@H](O)CC1(C)C | . | . | 28µM* | . | . | .
COc1ccc2ccc3c(c2c1)N=CC1(O3)N(C)c2ccccc2C1(C)C (centres undefined) | . | 2%[46.1 µM] | 50µM* | 79µM* | ? | -24%
CN(C)CC(C(=O)c1ccccc1)c1ccccc1 (centres undefined) | 5 | 2% | 50µM* | ? | -1% | -11%
CC(C)OC(=O)c1cn(-c2ccccc2)nc1-c1ccco1 | ? | -1% | 79µM* | ? | -1% | ?
O=C(c1ccccc1)N1CCN(c2ccccc2)CC1 | 0 | -2% | 5% | -6% | 16% | -11%
CC(C)[C@H](NC(=O)OC(C)(C)C)c1nnc(S(=O)(=O)Cc2c(F)cccc2Cl)o1 | . | . | ? | -4% | -1% | 9.5µM*
CC1Cn2cc(C(=O)Nc3ccccc3C(F)(F)F)c(=O)c3c(Cl)ccc(c32)O1 (centres undefined) | . | . | 13% | . | 10% | .
S=C(Nc1ccc2cn[nH]c2c1)Nc1ccc(Cl)cc1Cl | ? | -3% | ? | 1% | -13% | 15µM*
O=C(CNC(=O)c1ccco1)N/N=C/c1c[nH]c2ccccc12 | -4 | -1% | -1% | 3% | -14% | -5%
CCC(C)Nc1nc(N)c([N+](=O)[O-])c(NCc2ccccc2)n1 (centres undefined) | 1 | -1% | -9% | -11% | -28% | 30µM*
COc1ccc(C2/C=C\CN(S(=O)(=O)c3ccc(C)cc3)C(C)C(=O)N2Cc2ccc(F)cc2)cc1 (centres undefined) | . | . | -12% | . | -2% | .
O=C(Nc1ccc2ccccc2c1)c1ccc(Cl)cc1Cl | 0 | -6% | -11% | 8% | 6% | -1%
CC(C)C[C@@H](CNCC(=O)[C@H](Cc1c[nH]c2ccccc12)NC(=O)c1[nH]cnc1C(=O)N[C@@H](C)CN)NC(=O)c1nc[nH]c1C(=O)N[C@@H](CC(=O)O)C(=O)O | -62* | -7% | ? | -8% | 14% | 27µM*
CCc1ccc(S(=O)(=O)N(C(=O)Oc2ccccc2)c2ccc3oc(C)c(C(=O)OC)c3c2)cc1 | . | . | -10% | . | 12% | .
CCC(Sc1nncn2c1cc1occc12)C(=O)Nc1ccc(C)c(Cl)c1 (centres undefined) | . | . | -1% | . | -2% | .
CC(C)CCn1c(O)c(N=Nc2ccccn2)c2ccccc21 | 21 | -5% | -13% | -21% | -16% | -5%
O=C(CSc1ccccn1)N1CCN(c2ccc(Cl)cc2)CC1 | -1 | 4% | -21% | 6% | 1% | 24µM*
S=c1nccc(-c2cccs2)[nH]1 | -1 | 4% | ? | -8% | 0% | 12µM*
Brc1cccc[n+]1CCCC[n+]1ccccc1Br | . | . | . | . | 79µM* | .
COc1ccc(-c2nc3scc(CCNS(=O)(=O)c4ccc(C)cc4)n3n2)cc1 | . | . | -1% | . | -12% | .
CCOC(=O)c1cc(C#N)c(SC)nc1C | 0 | -33% | 8% | 5% | 7% | -7%
O=C(O)c1cccc(S(=O)(=O)N2CCc3ccccc3C2)c1 | -1 | -11% | -9% | -18% | 2% | -8%
Cc1ccc2nc(Cl)c(/C=C/C(=O)c3ccco3)cc2c1 | -16 | 5% | 18µM* | -31% | 3% | -22%
CC(=O)OCCCNc1cc(Sc2nc3ccccc3s2)c2nonc2c1[N+](=O)[O-] | -16 | -4% | ? | -20% | -20% | 2.1µM*
O=[N+]([O-])c1cc(CN2CCOCC2)c2cccnc2c1O | -73* | -5% | -11% | -23% | 28µM* | ?
